MITF inh: MITF inhibitors, primary screen, biochemical, AlphaScreen, human | Microphthalmia-associated transcription factor (Homo sapiens), O75030 | AlphaScreen MITF homodimerization, bead proximity signal | inhibition, % at 2.6 µM | hit rate 0.91% among 650,000 | AID 1259374, 2018; in the data active = inhibition above about 50%
Target sequence (O75030 whole entry, looked up): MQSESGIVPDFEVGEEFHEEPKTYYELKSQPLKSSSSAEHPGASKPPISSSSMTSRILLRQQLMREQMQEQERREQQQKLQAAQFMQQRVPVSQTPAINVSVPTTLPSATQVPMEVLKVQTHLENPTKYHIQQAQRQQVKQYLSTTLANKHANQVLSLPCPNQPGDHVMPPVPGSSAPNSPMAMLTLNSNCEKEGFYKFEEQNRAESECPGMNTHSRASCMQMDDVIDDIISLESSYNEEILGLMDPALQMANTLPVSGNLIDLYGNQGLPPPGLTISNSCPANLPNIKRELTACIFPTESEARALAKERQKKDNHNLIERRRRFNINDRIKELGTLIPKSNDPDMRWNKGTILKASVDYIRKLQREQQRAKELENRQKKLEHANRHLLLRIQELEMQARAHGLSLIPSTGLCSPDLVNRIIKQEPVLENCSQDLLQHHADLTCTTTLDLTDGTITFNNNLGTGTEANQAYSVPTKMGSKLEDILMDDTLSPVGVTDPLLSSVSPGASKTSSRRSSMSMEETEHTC
GPR151 activ: activators of human GPR151, primary screen, cell-based, PathHunter beta-arrestin, luminescence; G-protein coupled receptor 151 (Homo sapiens), Q8TDV0; PathHunter beta-arrestin GPR151 cells; activation, % at 11.2 µM; hit rate 1% among 650,000; AID 1508602, 2020; in the data active = activation above about 4.9%
FBW7 activator: FBW7 E3 ligase activators, primary screen, biochemical, AlphaScreen, human; AID 1259310, 2017; hit rate 0.13% among 650,000; F-box/WD repeat-containing protein 7 (Homo sapiens), Q969H0; normalized activity (activation), % at 26.1 µM; AlphaScreen FBW7–phospho-cyclin E peptide binding, activator screen; in the data active = normalized activity above about 1.9%;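 note: purified mutant Fbw7 with reduced substrate affinity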
TEAD-YAP inh: TEAD-YAP interaction inhibition, primary screen, TEAD-YAP interaction inhibitor project, luminescence, HEK-TIYL cells; AID 1259422, 2018; TEAD-Gal4/YAP UAS-luciferase luminescence; hit rate 1.4% among 640,000; inhibition, % at 9.12 µM; in the data active = inhibition above about 32%
MITF inh conf: MITF inhibitors, retest of hits, confirmation, biochemical, AlphaScreen, triplicate. inhibition, % at 2.6 µM. AlphaScreen MITF homodimerization, biotin/His-MITF beads. hit rate 16% among 4,700. AID 1259372, 2018. shares compounds with MITF inh;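 active = inhibition above a cutoff derived from the DMSO control wells, cut at about 28% in these data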;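 note: inhibitors lower the bead chemiluminescence by keeping MITF from dimerizing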
AlphaScreen DR: AlphaScreen optical interference compounds, dose response, counter-screen, biochemical, HTS. shares compounds with MITF inh. AlphaScreen optical interference counterscreen, cell-free. IC50, µM. hit rate 6% among 480; call rule not given here
AlphaScreen intf2: AlphaScreen optical interference compounds, counter-screen for MITF inhibitor project, biochemical, triplicate; inhibition, % at 2.6 µM; hit rate 7.6% among 4,700; LysRS AlphaScreen counterscreen, signal interference; AID 1259376, 2018; shares compounds with MITF inh;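 active = inhibition above a cutoff derived from the DMSO control wells, cut at about 30% in these data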
A number is an active result; i = inactive; nt = no result shown. Shown are actives, neighbours in structure and some others; about 3.5% of the full set was active somewhere.

SMILES	MITF inh	GPR151 activ	FBW7 activator	TEAD-YAP inh	MITF inh conf	AlphaScreen intf2	others
CCS(=O)(=O)N1CCN(CC(=O)c2ccco2)CC1	56	i	i	i	i	i
COc1cccc(CN2CCN(Cc3ccccc3[N+](=O)[O-])CC2)c1	64	i	i	i	i	i
COc1ccc(CN2CCN(S(=O)(=O)c3ccc(Cl)cc3)CC2)c(OC)c1OC	i	i	i	i	nt	nt
O=C(CCCCCN1C(=O)c2ccccc2C1=O)Nc1ccccc1	i	i	i	i	nt	nt
Cc1ccc(NC(=O)C2(N3C(=O)CC3c3ccco3)CCCCC2)cc1 (configuration not stated)	67.8	i	i	i	i	i
COc1cc(CN2CCN(Cc3ccccc3[N+](=O)[O-])CC2)cc(OC)c1O	60	i	i	i	i	i
CCOc1cc(C)c(C(C)C)cc1S(=O)(=O)N1CCN(C)CC1	i	i	i	i	nt	nt
O=C(CSc1ncn[nH]1)c1ccc(O)cc1O	i	i	i	i	nt	nt
CC(C)(C)c1ccccc1OCCCN1CCNCC1	60	i	i	i	i	i
COC(=O)C(Cc1ccccc1)NS(=O)(=O)c1ccc2ccccc2c1 (configuration not stated)	i	i	i	i	nt	nt
Cc1ncn(-c2ccc(Nc3ncc(Cl)c(Nc4ccccc4-c4ncn(C)n4)n3)cc2)n1	i	i	i	i	nt	nt
Cc1nc(Nc2nc(-c3ccccc3)cc(=O)[nH]2)nc2ccccc12	i	i	i	i	nt	nt
CC1(C)C2CC=C(COCC(O)CNCc3cccnc3)C1C2 (configuration not stated)	62	i	i	i	i	i
CCOC1=CC(c2ccc3c(c2)OCO3)CC(=O)c2c(C)oc(C)c21 (configuration not stated)	57	i	i	i	42	i	AlphaScreen DR=i
COc1ccc(C2C(C(=O)N(C)CCc3ccccn3)c3ccccc3C(=O)N2Cc2ccc(F)cc2)cc1 (configuration not stated)	i	i	i	i	nt	nt
COc1ccccc1/C(O)=C/c1nc2cc(C)ccc2oc1=O	i	i	i	i	nt	nt
CC(C)(C)C(=O)NC(=S)Nc1ccccc1[N+](=O)[O-]	i	i	i	i	nt	nt
CCN(CC)C(=S)NC(=O)/C=C/c1ccco1	52	i	i	i	73	i	AlphaScreen DR=i
COCCOC(=O)c1[nH]c2c(c1C)C(=O)C(C(=O)OC)C(C)C2 (configuration not stated)	i	i	i	i	nt	nt
CN1CCN(CC(O)Cn2cc(/C=N/O)c3ccccc32)CC1 (configuration not stated)	59	i	i	i	i	i
CCCCCCCCCC(=O)N[C@@H](Cc1c[nH]c2ccccc12)C(=O)N[C@@H](CC(N)=O)C(=O)N[C@@H](CC(=O)O)C(=O)N[C@@H]1C(=O)NCC(=O)N[C@@H](CCCN)C(=O)N[C@@H](CC(=O)O)C(=O)N[C@H](C)C(=O)N[C@@H](CC(=O)O)C(=O)NCC(=O)N[C@H](CO)C(=O)N[C@@H]([C@H](C)CC(=O)O)C(=O)N[C@@H](CC(=O)c2ccccc2N)C(=O)O[C@@H]1C	i	i	i	i	nt	nt
Oc1c(CN2CCN(c3cccc(C(F)(F)F)c3)CC2)cc(COCc2ccccc2)c2cccnc12	i	i	i	i	nt	nt
COc1cc(CN2CCN(Cc3c[nH]c4ccccc34)CC2)cc(OC)c1OC	55.7	i	i	i	i	i
CCOc1ccccc1C1C(C#N)=C(SCC(=O)Nc2ccc(Br)cc2)NC(=O)C1C(=O)OC (configuration not stated)	54	i	i	i	i	i
COc1ccc(CN2CCC(N3CCCCC3)CC2)cc1	54	i	i	i	i	i
SMILES	MITF inh	GPR151 activ	FBW7 activator	TEAD-YAP inh	MITF inh conf	AlphaScreen intf2	others
O=C(CNCc1cccnc1)Nc1ccc(OC(F)(F)F)cc1	i	i	i	i	nt	nt
COc1ccc(OC)c(NC2CCCCC2OC)c1 (configuration not stated)	82	i	i	i	i	i
CC1=C(C(=O)Nc2ccc(C)cc2C)C(c2cccc(Cl)c2)NC(=S)N1 (configuration not stated)	73	i	i	i	i	i
COc1ccc(CN2CCN(Cc3ccc(SC)cc3)CC2)cc1OC	75.5	i	i	34.9	i	i
O=[N+]([O-])c1cc(Nc2ncnc3sc4c(c23)CCCC4)cc(Oc2ccc(F)cc2F)c1	i	i	i	i	nt	nt
Cc1c(C(=O)Nc2cccc(Cl)c2)nnn1-c1ccccc1F	i	i	i	i	nt	nt
COC(=O)c1ccccc1NC(=O)CN(C1CCCCC1)S(=O)(=O)c1ccccc1	i	i	i	i	nt	nt
O=C(c1cccc(F)c1)N1CCN(Cc2cccc3ccccc23)CC1	58.4	i	i	i	i	i
COC(=O)c1ccc(C2NC(=O)C(O)=C2C(=O)c2cccs2)cc1 (configuration not stated)	i	i	i	i	nt	nt
O=C(/C=C/c1ccco1)N1CCN(Cc2nc3ccccc3n2Cc2ccccc2)CC1	60.4	i	i	i	i	i
CCc1cc2c3c(c1)C1(C(=O)N3C(C)(C)C=C2C)C(C#N)=C(N)OC2=C1C(=O)CC(C)(C)C2 (configuration not stated)	i	i	i	i	nt	nt
COc1ccc(NC(=O)CSc2nc3ccccc3nc2Cc2ccccc2OC)cc1Cl	i	i	i	i	nt	nt
COc1ccc(CC2(CO)CCN(S(=O)(=O)c3cc(C)cs3)CC2)cc1	i	i	i	i	nt	nt
NC(C(=O)N1CCC(Nc2ccc3[nH]ncc3c2)CC1)c1ccc(Cl)cc1 (configuration not stated)	74	i	i	i	i	i
CC1CCCC(N2CCN(c3ccc([N+](=O)[O-])cc3)CC2)C1 (configuration not stated)	i	i	i	i	nt	nt
O=C(CNCC1CCCO1)Nc1ccccc1N1CCCCC1 (configuration not stated)	60	i	i	i	i	i
O=C(/C=C/c1cccs1)N1CCN(c2ccc(-c3ccccn3)nn2)CC1	55.9	i	i	i	103.5	100.6
Cc1cc(C(=O)NNC(=S)NC(=O)/C=C/c2ccccc2Cl)n[nH]1	72.1	i	i	i	34.4	70.5
CCOC(=O)C1=C(C)Nc2nc(SC)nn2C1c1ccc(OC)cc1 (configuration not stated)	i	i	i	i	nt	nt
Cc1cc(C)n(C(=O)/C=C/c2ccco2)n1	78	i	i	i	67	i	AlphaScreen DR=i
N#CC1=C(S)N(c2ccccc2)C(c2ccco2)NC1=O (configuration not stated)	i	i	i	i	nt	nt
O=C(O)c1cccc(OCc2ccccc2)c1	i	i	i	i	nt	nt
COc1ccccc1-c1ccc(/C=C/C(=O)c2ccco2)o1	i	i	i	i	nt	nt
CCOC(=O)c1c(-c2ccc(F)cc2)csc1NC(=O)CCN1CCN(CC)CC1	71	i	i	i	i	i
Cn1c(-c2ccc(F)cc2)cnc1NCc1ccccc1	59	i	i	i	i	i
COCCCNC(=S)NNC(=O)c1ccccn1	114.0	i	i	i	113.5	100.3
O=C(C1CCCN(C2CCN(Cc3ccccc3)CC2)C1)N1CCN(c2ccccc2)CC1 (configuration not stated)	73	i	i	i	i	i
C(#Cc1ccccc1)CN1CCN(C(c2ccccc2)c2ccccc2)CC1	i	i	i	i	nt	nt

High-throughput results from PubChem.
